Most compounds without a hit are left out; they make up all but 13% or so of the library.
USP8 block: human USP8 deubiquitinase inhibition | AID 1645853 | actives 4.2% (n = 47,000) | purified USP8, Ub-rhodamine cleavage fluorescence, 30 min | inhibition, % at 20 µM | P40818
USP30 block: human USP30 deubiquitinase inhibition; purified USP30, Ub-rhodamine cleavage fluorescence; Q70CQ3; actives 5.3% (n = 47,000); inhibition, % at 25 µM; AID 1645860
USP28 inh: human USP28 deubiquitinase inhibition. purified USP28, Ub-rhodamine cleavage fluorescence, 30 min. inhibition, % at 25 µM. actives 3% (n = 47,000)
Target sequence (Q96RU2 whole entry, looked up): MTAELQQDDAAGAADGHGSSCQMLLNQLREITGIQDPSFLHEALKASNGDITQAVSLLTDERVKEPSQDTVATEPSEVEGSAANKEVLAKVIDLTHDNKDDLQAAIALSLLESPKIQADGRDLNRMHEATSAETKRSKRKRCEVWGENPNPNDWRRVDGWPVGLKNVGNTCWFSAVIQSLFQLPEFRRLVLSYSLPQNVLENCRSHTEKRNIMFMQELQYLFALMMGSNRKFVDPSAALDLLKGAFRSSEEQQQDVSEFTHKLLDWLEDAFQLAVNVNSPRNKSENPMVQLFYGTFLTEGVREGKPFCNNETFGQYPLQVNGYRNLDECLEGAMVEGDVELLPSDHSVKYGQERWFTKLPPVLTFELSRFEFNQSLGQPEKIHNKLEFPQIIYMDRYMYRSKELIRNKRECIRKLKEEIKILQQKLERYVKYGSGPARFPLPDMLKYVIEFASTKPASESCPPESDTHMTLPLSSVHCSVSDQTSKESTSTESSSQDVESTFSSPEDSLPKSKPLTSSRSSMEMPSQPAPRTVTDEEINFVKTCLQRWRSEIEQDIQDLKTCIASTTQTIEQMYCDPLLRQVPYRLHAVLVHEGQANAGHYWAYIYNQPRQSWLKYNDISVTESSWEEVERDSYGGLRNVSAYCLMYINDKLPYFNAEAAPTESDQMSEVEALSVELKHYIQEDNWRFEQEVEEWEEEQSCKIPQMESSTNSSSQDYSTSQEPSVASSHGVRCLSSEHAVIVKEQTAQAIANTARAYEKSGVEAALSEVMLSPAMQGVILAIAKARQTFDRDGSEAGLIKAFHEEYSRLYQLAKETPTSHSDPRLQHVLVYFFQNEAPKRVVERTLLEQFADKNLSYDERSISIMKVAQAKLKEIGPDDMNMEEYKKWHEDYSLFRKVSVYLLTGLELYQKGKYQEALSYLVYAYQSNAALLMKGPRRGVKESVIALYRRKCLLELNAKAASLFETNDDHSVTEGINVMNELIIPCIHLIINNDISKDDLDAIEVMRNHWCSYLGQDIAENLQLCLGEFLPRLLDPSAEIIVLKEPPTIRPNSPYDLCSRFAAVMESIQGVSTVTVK
OTUD3 inh: inhibitors of human OTUD3 deubiquitinase | AID 1645858 | actives 0.7% (n = 47,000) | Q5T2D3 | purified OTUD3, Ub-rhodamine fluorescence, 2 h | inhibition, % at 25 µM
USP17 inh: blocks human USP17 ubiquitin-rhodamine cleavage | A8MUK1 | purified USP17, Ub-rhodamine cleavage fluorescence, 3 h | inhibition, % at 50 µM | actives 6.5% (n = 47,000)
An asterisk follows results filed as active; / = no result shown. Rule as the data show it: active = inhibition above about 30%; inactive = the rest.

SMILES	USP8 block	USP30 block	USP28 inh	OTUD3 inh	USP17 inh
c1ccc(-c2cc3c(N4CCc5ccccc5C4)ncnc3s2)cc1	53*	30	12	23	30
CC(NCC(=O)Nc1cc(S(=O)(=O)N2CCCCCC2)ccc1Cl)c1ccccc1 (configuration not stated)	6	43*	17	28	18
COc1ccccc1OC(C)C(=O)Nc1ccc2nsnc2c1 (configuration not stated)	73*	25	22	17	32*
O=C(Cc1ccccc1F)Nc1nc2ccccc2[nH]1	-2	14	-12	1	2
Cc1nc2sc(C(=O)Nc3ccccc3Br)c(N)c2c(C)c1C	23	51*	33*	10	46*
Cc1nc(-c2cccc(NC(=O)c3ccccc3Cl)c2)no1	27	18	52*	15	5
O=C(CSc1nc2ccccc2n1S(=O)(=O)c1ccc(Br)cc1)Nc1ccc(Br)cc1F	14	0	27	13	34*
CN(C)c1ccc(CNC(=O)c2nnc(C(=O)Nc3ccccc3)s2)cc1	37*	-4	7	-2	7
CC(C)n1cnc2nnc3ccc(C(=O)NC4CCCC4)cc3c21	-21	-3	0	1	-2
Cn1ccc2ccn(CC(=O)Nc3cccc(Cl)c3)c(=O)c21	1	0	13	0	21
O=c1c2ccccc2n(Cc2ccccc2)c(=O)n1Cc1nc(-c2ccccc2)no1	17	30*	15	20	11
CCOc1ccc2c(c1)c(=O)c(C(=O)c1ccccc1)cn2CC(=O)Nc1ccc(Cl)cc1	93*	8	1	-8	-25
CN1CC[C@@H]2[C@H]1C(=O)NC[C@H](CCC(=O)N1CCN(c3ccccn3)CC1)N2C	72*	26	44*	2	-70
C/C=C/C=C/[C@@H]1Cc2cc(O)cc(O)c2O1	74*	82*	91*	87*	97*
Cc1nn(C2CCS(=O)(=O)C2)c(C)c1N1CCN(C(=O)C(C)Oc2ccccc2)CC1 (configuration not stated)	0	17	6	3	-8
O=C1[C@@H]2Cc3ccccc3CN2C(=O)N1c1ccccc1[N+](=O)[O-]	-68	16	11	13	-11
O=C(O)CC(CC(=O)NCc1ccco1)c1ccc(C(F)(F)F)cc1 (configuration not stated)	10	2	3	11	3
Cc1ccc(/C=C/C(=O)Cc2ccccc2)cc1	23	30*	18	22	41*
CC(C)Cn1c(=O)c2sccc2n2c(CCC(=O)NCCc3ccccc3)nnc12	1	-6	-4	-3	-2
Cc1ccc(NC(=O)CCc2nc(-c3cccnc3)no2)cc1C	-12	-27	-3	-7	-12
CCOc1ccc(-c2nc(C#N)c(N3CCN(C(=O)c4ccccc4C)CC3)o2)cc1	0	24	12	12	52*
CCn1nccc1C1CCCN1S(=O)(=O)c1ccc2c(c1)OCCO2 (configuration not stated)	5	8	0	2	-7
CCOc1ccc(NC(=O)CSc2nnc(Cc3cccc4ccccc34)n2C)cc1	-5	46*	67*	7	65*
CC(C)(C)C(=O)COC(=O)c1c2c(nc3ccccc13)CCCCC2	10	6	2	3	11
COc1ccc(OC)c(CC(=O)NC2CC3(CCOCC3)Oc3ccccc32)c1 (configuration not stated)	11	44*	12	10	21
SMILES	USP8 block	USP30 block	USP28 inh	OTUD3 inh	USP17 inh
CCc1noc(-c2ccc(OCC(=O)Nc3cc(C)cc(C)c3)cc2)n1	0	44*	10	0	25
Cc1cc(C(=O)N2CCOC3(CC=CCN(CCc4ccccc4)C3=O)C2)n2nccc2n1 (configuration not stated)	17	0	-1	76*	3
CC(NC(=O)C1CCC2(CC1)CNC(=O)c1cc(Cl)ccc1O2)c1ccco1 (configuration not stated)	26	6	12	9	11
COc1ccc(CNC(=O)c2cccc(-c3cnc(N4CCCC4)nc3)c2)cc1	0	49*	0	-1	45*
CC(C)CN1CCC[C@H]1c1nc(-c2ccc(N3CCOCC3)nc2)no1	0	0	6	0	-50
O=C(CCn1cnc2ccccc2c1=O)Nc1ccc(Cl)cc1	18	14	21	7	40*
CC(=O)Nc1ccc(S(=O)(=O)N2CCCC2c2ccccc2)cc1 (configuration not stated)	13	8	0	3	3
CSc1cccc(NC(=O)CCc2nc3cccnc3n2Cc2ccccc2)c1	-16	-44	-15	-12	48*
CCOC(=O)N1CCN(S(=O)(=O)c2ccc(F)c(C(=O)Nc3ccccc3Cl)c2)CC1	3	36*	5	6	2
CC(C)=CCc1c2c(c3occ(-c4ccc(O)cc4)c(=O)c3c1O)C=CC(C)(C)O2	17	57*	42*	44*	91*
Cc1c(C(=O)Nc2ccc(-c3nnc4n3CCCCC4)cc2)oc2c1ccc1ccccc12	4	-12	68*	0	-3
COc1ccc(OC)c(C(=O)Nc2ccc3c(c2)NC(=O)C(C)O3)c1 (configuration not stated)	2	-1	0	-5	0
c1ccc(CN2CCC(c3nnc(-c4ccccc4)o3)CC2)cc1	12	2	0	13	6
COCCn1c(C)c(C)c(S(=O)(=O)c2ccccc2)c1NC(=O)c1ccccc1C	0	-7	-5	-2	-10
Cc1ccc(-c2cc(C(=O)Nc3cccc(C)c3)[nH]n2)cc1	-12	-76	-12	-19	-83
Cc1cc(F)ccc1NS(=O)(=O)c1c[nH]c2ccc([N+](=O)[O-])cc12	-26	42*	8	-3	46*
O=C(Nc1ccc(Cl)cc1)c1noc2c1CCCC2	27	35*	18	7	18
Cc1noc(C)c1CN1CCN(C(=O)c2ccc(OC(C)C)cc2)CC1	-63	-3	-4	-4	-8
CN(C(=O)COc1ccccc1-c1nnc(-c2ccccc2)o1)c1ccccc1	10	30	9	16	9
Cc1ccc(C(=O)c2cn(CC(=O)Nc3ccccc3C)c3ccc(C)cc3c2=O)cc1	-4	-83	-26	-31	40*
CSCCC(NC(=O)c1ccccc1)c1nc2ccccc2n1CC(=O)Nc1ccccc1 (configuration not stated)	46*	11	3	3	-36
O=C(COc1ccccc1F)Nc1ccc2c(c1)CN(C(=O)c1ccco1)CC2	7	27	41*	2	26
COc1ccc(C(C(=O)NC2CCCCC2)N(Cc2ccc3c(c2)OCO3)C(=O)CCCC(=O)Nc2ccccn2)cc1 (configuration not stated)	-10	-14	-8	-9	0
Cn1c(=O)c2c(nc3n(CCc4ccccc4)c(-c4ccccc4)cn23)n(C)c1=O	-29	41*	19	10	0

Bioassay records as filed in PubChem BioAssay.
